{"source": "PubChem BioAssay (NCI)", "note": "About 83,000 compounds went through this panel and 20% of them were active in at least one assay; those are over-represented in the sample as a whole.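 The test compound was applied at a single concentration to cells in 96-well plates for 48 hours, and percent growth was recorded.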 Activity calls are given as the source filed them. The calls were made as follows: active = growth percent below 10; inactive = the rest."}
{"tested_on": "786-0 renal", "test": "NCI-60 one-dose screen, 48 h (100 = growth as untreated, 0 = no growth, -100 = all killed)", "conditions": "10 µM unless noted"}
{"smiles": "c1ccc(COc2ccc3[nH]cc(CCN(Cc4ccccc4)Cc4ccccc4)c3c2)cc1", "growth": "91.9% (inactive)"}
{"smiles": "[Au+].[N-]=C=O.c1ccc(CN2[CH-]N(Cc3ccccc3)C(c3ccccc3)=C2c2ccccc2)cc1", "growth": "90.2% (inactive)"}
{"smiles": "CC1=C(CCCNS(C)(=O)=O)C2=C(C)C3(CC3)[C@@](C)(O)C(=O)C2=C1", "growth": "-17.6% (active)"}
{"smiles": "C[C@]12CC[C@H]3[C@@H](CC[C@]4(O)C[C@@H](O[C@@H]5O[C@H](CO)[C@@H](O[C@@H]6OC[C@@H](O)[C@H](O)[C@H]6O)[C@H](O)[C@H]5O)CC[C@]34C=O)[C@@]1(O)CC[C@@H]2C1=CC(=O)OC1", "growth": "0.0388% (active)"}
{"smiles": "CN1C(=O)N[C@H]2[C@@H]3NC(=O)c4ccc(Br)n4[C@@H]3C[C@]21O", "growth": "-19.3% (active)"}
{"smiles": "COC1OC(CO)C(O)C(O)[CH]1[Hg][O]C(C)=O", "note": "(stereo not given)", "growth": "106% (inactive)"}
{"smiles": "OCc1ccc2c(c1)OCO2", "growth": "104% (inactive)"}
{"smiles": "Nc1nnnc2nc[nH]c12", "growth": "0.102% (active)"}
{"smiles": "CC1CCCC(C[N+](C)(C)C)C1=O", "note": "(stereo not given)", "growth": "112% (inactive)"}
{"smiles": "CNC(=O)Oc1cccc(C(F)(F)F)c1", "growth": "105% (inactive)"}
{"smiles": "COc1cc2c(cc1OCCCn1c(-c3ccccn3)nc3ccccc31)N=C[C@@H]1CCCN1C2=O", "growth": "-33.7% (active)"}
{"smiles": "CCCCCCCOC(C(=O)OCCN(CC)CC)(c1ccccc1)c1ccccc1", "growth": "65.8% (inactive)"}
{"smiles": "CC(=O)OCC1O[C@@H]([S-])C(OC(C)=O)[C@H](OC(C)=O)[C@@H]1OC(C)=O.[Au+].c1ccc(CN2[CH-]N(Cc3ccccc3)C(c3ccccc3)=C2c2ccccc2)cc1", "growth": "40.1% (inactive)"}
{"smiles": "COc1ccc(C(=O)c2sc3nc4c(cc3c2N)N2CCC4CC2)cc1OC", "growth": "90.9% (inactive)"}
{"smiles": "CC(CC1CCCCC1)NCc1ccccc1", "note": "(stereo not given)", "growth": "99.9% (inactive)"}
{"smiles": "COc1ccc(/C=C\\c2cc(OC)c(OC)c(OC)c2)cc1OCC(=O)Nc1nc2ccc(C(F)(F)F)cc2s1", "growth": "83.2% (inactive)"}
{"smiles": "O=C1CCC2(O)[C@@H]3Cc4ccc(O)c5c4[C@]2(CCN3Cc2ccoc2)C1O5", "note": "(stereo not given in full)", "growth": "103% (inactive)"}
{"smiles": "C/C(=C\\c1cc(C(F)(F)F)nn1CCNC(=O)OC(C)(C)C)[C@@H]1C[C@@H]2O[C@]2(C)CCC[C@H](C)[C@H](O)[C@@H](C)C(=O)C(C)(C)[C@@H](O)CC(=O)O1", "growth": "67.8% (inactive)"}
{"smiles": "CC(C)CCC(=O)O[C@H]1CC[C@H]2[C@@H]3CCC4=CC(=O)CC[C@]4(C)[C@H]3CC[C@]12C", "growth": "105% (inactive)"}
{"smiles": "ClCCN(CCCl)Cc1ccc(Nc2ccnc3cc(Cl)ccc23)cc1", "growth": "8.84% (active)"}
{"smiles": "COc1cc(NC(C)CCCNC2CN3CCC2CC3)c2ncccc2c1", "note": "(stereo not given)", "growth": "62.5% (inactive)"}
{"smiles": "C=CCCCN=C=S", "growth": "93.4% (inactive)"}
{"smiles": "CCN(CC)CCOC(=O)C(OC(C)C)(c1ccccc1)c1ccccc1", "growth": "88.2% (inactive)"}
{"smiles": "CCC1(C(C)C)C(=O)NC(=S)NC1=O", "growth": "108% (inactive)"}
{"smiles": "CC[C@]12C=CCN3CC[C@]4(C(=C(C(=O)OC)C1)Nc1cc(OC)c(OC(C)=O)cc14)[C@@H]32", "growth": "5.06% (active)"}
